Experiment [1] has as its target BDNF/NT-3 growth factors receptor (Homo sapiens) (UniProt Q16620). The note with it: at 10 µM.
Experiment [2] deals with T1, Tyrosine-protein kinase TXK (Homo sapiens) (UniProt P42681).
T1 sequence (whole entry): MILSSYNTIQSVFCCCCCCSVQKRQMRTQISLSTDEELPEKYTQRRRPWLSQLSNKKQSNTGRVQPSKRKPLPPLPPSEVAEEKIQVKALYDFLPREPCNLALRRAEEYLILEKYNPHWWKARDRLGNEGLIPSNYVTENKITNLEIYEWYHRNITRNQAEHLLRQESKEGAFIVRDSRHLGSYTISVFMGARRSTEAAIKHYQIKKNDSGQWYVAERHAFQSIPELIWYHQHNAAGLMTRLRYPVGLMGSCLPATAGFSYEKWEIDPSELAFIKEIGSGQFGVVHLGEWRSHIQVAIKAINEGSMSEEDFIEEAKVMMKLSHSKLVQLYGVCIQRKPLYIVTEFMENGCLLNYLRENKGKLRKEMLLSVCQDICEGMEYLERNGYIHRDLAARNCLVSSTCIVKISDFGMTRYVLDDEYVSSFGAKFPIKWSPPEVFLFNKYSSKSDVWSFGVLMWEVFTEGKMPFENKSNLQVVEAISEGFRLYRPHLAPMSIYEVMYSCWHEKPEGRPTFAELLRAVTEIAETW
The note with it: at 1 µM.

The target in experiment [3] is T1, Tyrosine-protein kinase TXK (Homo sapiens). The settings on record: at 10 µM.
Experiment [4] deals with T2, Serine/threonine-protein kinase ULK3 (Homo sapiens) (UniProt Q6PHR2).
T2 sequence (whole entry): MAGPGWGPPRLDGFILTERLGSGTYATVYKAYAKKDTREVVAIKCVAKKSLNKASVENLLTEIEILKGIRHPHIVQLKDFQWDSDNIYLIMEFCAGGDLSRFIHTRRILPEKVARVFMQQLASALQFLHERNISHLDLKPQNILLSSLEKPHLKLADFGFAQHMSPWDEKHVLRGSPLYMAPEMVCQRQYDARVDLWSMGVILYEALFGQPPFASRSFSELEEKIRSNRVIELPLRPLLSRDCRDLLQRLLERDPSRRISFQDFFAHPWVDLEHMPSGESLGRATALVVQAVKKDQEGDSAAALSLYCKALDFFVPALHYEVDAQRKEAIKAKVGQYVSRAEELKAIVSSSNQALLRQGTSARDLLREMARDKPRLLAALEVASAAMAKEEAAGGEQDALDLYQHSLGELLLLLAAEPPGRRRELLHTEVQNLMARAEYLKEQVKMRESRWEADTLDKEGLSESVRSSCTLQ
The note with it: at 1 µM.

The target in experiment [5] is T2, Serine/threonine-protein kinase ULK3 (Homo sapiens). The settings on record: at 10 µM.
The target of experiment [6] is Serine/threonine-protein kinase VRK2 (Homo sapiens) (UniProt Q86Y07). The note with it: at 1 µM.
Experiment [7] has the same target. The settings on record: at 10 µM.
In experiment [8] the target is T3, Serine/threonine-protein kinase ULK2 (Homo sapiens) (UniProt Q8IYT8).
T3 sequence (whole entry): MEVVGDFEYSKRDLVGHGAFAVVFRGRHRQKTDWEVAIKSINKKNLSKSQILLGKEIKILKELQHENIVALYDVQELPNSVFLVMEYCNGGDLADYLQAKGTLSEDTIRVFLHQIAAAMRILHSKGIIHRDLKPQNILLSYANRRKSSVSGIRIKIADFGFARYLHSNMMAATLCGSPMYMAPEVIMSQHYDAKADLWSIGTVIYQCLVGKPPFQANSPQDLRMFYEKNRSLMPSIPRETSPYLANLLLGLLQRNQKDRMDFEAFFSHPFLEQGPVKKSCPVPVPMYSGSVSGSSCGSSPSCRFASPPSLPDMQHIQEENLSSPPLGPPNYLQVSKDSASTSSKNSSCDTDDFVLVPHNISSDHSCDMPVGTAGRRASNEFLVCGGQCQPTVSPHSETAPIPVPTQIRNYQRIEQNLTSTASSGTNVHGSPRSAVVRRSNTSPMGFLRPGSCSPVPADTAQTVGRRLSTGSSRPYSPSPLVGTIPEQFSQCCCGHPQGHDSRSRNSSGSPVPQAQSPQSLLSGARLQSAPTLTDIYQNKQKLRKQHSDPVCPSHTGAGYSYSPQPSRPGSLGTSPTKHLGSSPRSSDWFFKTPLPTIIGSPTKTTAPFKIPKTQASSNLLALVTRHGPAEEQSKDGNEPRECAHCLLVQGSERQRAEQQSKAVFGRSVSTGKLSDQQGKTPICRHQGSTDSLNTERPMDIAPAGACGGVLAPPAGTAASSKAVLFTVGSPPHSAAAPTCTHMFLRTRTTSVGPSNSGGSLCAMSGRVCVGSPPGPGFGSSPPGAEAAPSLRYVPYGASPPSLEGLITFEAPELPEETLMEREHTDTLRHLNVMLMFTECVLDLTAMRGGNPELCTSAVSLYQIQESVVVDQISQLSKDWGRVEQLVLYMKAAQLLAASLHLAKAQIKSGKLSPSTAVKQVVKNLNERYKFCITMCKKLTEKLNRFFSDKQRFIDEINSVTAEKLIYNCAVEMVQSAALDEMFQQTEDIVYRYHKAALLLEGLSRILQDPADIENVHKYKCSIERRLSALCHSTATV
The settings on record: at 1 µM.

In experiment [9] the target is T3, Serine/threonine-protein kinase ULK2 (Homo sapiens). The settings on record: at 10 µM.
The target in experiment [10] is Serine/threonine-protein kinase WNK2 (Homo sapiens) (UniProt Q9Y3S1). The settings on record: at 1 µM.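 Note: residual WNK2 kinase activity expressed as percent of uninhibited control, assayed in MOPS buffer at pH 7.0 containing EDTA.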

Structures are written as SMILES.

Sequence of Serine/threonine-protein kinase WNK2 (Homo sapiens) (Q9Y3S1 whole entry): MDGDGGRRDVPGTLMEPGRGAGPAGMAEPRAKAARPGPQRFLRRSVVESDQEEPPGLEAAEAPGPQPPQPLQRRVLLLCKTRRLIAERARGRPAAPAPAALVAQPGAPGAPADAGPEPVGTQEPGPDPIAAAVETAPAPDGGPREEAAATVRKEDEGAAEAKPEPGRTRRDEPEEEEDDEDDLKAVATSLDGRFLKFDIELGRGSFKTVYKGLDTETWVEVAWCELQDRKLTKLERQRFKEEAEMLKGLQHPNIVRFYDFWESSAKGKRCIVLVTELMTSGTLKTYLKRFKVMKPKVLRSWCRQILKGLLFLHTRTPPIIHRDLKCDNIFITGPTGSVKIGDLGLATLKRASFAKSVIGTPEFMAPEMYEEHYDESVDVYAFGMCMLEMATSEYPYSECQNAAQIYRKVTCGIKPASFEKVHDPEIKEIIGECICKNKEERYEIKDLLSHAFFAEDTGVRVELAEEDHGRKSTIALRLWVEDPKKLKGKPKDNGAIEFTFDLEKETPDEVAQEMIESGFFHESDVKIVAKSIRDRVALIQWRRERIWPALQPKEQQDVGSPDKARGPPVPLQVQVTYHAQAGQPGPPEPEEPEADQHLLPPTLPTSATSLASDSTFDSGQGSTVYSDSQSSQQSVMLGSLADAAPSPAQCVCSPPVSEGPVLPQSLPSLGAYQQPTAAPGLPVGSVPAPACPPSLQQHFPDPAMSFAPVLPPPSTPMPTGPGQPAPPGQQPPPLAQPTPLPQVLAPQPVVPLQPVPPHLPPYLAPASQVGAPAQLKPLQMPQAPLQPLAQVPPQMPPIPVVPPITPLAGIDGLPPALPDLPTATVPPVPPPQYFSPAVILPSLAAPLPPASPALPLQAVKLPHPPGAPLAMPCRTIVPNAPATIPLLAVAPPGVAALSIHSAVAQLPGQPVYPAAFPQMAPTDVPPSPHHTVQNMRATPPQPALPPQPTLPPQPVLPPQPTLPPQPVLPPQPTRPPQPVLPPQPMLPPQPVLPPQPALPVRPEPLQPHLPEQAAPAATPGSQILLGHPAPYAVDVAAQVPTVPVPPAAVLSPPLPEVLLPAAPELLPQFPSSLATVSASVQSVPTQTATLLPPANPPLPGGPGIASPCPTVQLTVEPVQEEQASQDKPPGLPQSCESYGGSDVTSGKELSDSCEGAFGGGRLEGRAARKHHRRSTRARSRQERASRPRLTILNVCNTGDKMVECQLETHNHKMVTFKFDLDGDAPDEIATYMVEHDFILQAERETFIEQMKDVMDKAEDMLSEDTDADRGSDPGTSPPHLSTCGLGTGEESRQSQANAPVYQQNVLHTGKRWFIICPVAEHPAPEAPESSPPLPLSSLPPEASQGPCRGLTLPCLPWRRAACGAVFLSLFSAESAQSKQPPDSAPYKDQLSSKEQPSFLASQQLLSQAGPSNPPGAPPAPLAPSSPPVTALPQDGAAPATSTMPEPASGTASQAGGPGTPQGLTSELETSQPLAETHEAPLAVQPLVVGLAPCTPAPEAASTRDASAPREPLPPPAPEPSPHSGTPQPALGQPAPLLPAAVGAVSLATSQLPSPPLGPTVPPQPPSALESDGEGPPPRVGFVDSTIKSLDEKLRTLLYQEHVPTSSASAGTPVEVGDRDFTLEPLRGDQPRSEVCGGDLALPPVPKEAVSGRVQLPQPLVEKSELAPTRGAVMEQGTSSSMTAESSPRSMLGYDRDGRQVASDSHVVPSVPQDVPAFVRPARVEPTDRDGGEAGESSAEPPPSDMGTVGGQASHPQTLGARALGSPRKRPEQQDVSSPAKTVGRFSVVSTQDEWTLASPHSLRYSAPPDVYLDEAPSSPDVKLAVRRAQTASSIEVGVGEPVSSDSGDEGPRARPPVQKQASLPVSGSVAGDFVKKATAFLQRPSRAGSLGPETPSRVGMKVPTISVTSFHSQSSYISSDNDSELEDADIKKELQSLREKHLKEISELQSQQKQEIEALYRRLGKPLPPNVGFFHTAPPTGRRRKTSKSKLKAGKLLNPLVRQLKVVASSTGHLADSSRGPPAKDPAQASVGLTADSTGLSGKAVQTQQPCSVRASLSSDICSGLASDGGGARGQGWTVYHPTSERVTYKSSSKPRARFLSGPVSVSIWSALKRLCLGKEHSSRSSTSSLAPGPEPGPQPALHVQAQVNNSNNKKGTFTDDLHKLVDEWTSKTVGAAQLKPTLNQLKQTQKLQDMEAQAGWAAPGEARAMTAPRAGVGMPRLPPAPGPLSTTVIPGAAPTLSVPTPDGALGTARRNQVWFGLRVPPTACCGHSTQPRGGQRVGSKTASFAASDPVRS
Sequence of Serine/threonine-protein kinase VRK2 (Homo sapiens) (Q86Y07 whole entry): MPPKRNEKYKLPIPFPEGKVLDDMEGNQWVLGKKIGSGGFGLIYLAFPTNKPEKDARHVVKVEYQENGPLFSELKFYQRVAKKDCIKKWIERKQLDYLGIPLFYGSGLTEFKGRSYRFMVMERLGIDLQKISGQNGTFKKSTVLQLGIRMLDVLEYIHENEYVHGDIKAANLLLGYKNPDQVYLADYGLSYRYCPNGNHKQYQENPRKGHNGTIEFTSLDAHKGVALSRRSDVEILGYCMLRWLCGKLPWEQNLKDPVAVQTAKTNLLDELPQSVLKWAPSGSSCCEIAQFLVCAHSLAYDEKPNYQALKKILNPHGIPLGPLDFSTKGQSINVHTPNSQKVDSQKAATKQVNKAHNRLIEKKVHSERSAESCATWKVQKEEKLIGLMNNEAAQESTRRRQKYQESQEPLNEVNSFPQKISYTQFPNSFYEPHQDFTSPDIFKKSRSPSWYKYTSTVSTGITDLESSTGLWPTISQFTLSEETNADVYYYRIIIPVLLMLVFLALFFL
Sequence of BDNF/NT-3 growth factors receptor (Homo sapiens) (Q16620 32-822 limits assumed): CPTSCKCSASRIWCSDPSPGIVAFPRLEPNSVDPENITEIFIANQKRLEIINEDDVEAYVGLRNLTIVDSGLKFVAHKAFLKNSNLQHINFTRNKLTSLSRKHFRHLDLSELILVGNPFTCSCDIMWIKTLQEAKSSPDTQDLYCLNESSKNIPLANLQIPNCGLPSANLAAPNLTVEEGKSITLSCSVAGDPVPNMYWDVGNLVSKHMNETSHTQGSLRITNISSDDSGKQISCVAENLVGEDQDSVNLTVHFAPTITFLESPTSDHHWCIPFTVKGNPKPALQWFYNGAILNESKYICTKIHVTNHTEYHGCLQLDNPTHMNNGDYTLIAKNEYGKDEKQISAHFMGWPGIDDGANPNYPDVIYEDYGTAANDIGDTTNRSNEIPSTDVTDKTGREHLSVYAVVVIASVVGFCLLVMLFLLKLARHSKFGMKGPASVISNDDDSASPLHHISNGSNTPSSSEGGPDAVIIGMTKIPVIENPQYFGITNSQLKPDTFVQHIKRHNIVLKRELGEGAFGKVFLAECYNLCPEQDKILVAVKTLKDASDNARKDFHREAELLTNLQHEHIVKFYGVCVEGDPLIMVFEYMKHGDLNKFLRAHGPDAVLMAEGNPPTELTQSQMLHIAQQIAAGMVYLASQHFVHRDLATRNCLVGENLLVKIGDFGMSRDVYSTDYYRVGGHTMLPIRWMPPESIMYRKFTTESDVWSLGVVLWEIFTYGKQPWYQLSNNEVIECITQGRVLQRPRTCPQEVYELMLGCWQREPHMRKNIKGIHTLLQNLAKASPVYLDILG

For `O=C1Nc2ccc(Cl)cc2/C1=C/c1cc(Cl)c(O)c(Cl)c1`, the residual activity was 3% in experiment [1]; 93% in experiment [2]; 80% in experiment [3]; 89% in [4]; 47% in [5]; 110% (inactive) in [6]. Also, in [7], the residual activity was determined as 92%.

In the case of `CN(C)S(=O)(=O)c1ccc2c(c1)/C(=C/c1cc3c([nH]1)CCCC3)C(=O)N2`, the residual activity came out at 1% in experiment [1]; 92% in experiment [2]; 90% in experiment [3]; 38% in [8]; 13% in [9]; 11% in [4]. For the same molecule, the residual activity in [5] is 6%; in experiment [7], 91%; in experiment [10], 94% (inactive).

Consider `COc1ccc(-c2cnc3c(-c4ccsc4)cnn3c2)cc1`, for which the residual activity came out at 73% in [1]; 70% in [2]; 83% in [3]; 99% in experiment [8]; 96% in experiment [9]; 96% in [4]. In [5], the residual activity was 90%.

For `O=C1NC(=O)c2c1c1c3ccccc3[nH]c1n1cncc21`, the residual activity in experiment [1] is 20%; in experiment [2] it was 71%; in experiment [3] it was 79%; in experiment [8], 103%; in [9] it was 86%; in experiment [4], 80%. Further, the residual activity in experiment [5] is 70%; in experiment [6], 93% (inactive); in experiment [7] it was 91%; in experiment [10], 82% (inactive).

`CC(C)(C)n1nc(Cc2cccc3ccccc23)c2c(N)ncnc21`: the residual activity in experiment [1] is 24%; in [2], 43%; in experiment [3] it was 7%; in experiment [8], 106%; in experiment [9], 95%; in experiment [4], 109%. The residual activity in experiment [5] is 90%; in experiment [6], 92% (inactive); in experiment [7] it was 68%; in experiment [10], 98% (inactive).

With `Nc1n[nH]c2nc3ccccc3nc12`, the residual activity in experiment [1] worked out at 85%; in [2], 87%; in [3], 76%; in experiment [9] it was 92%; in [4] it was 87%; in experiment [5] it was 84%. Further, the results for the residual activity in [6] and in [7] were 99% (inactive) and 86%, respectively.

As to `CN([C@@H](Cc1ccc(OS(=O)(=O)c2cccc3cnccc23)cc1)C(=O)N1CCN(c2ccccc2)CC1)S(=O)(=O)c1cccc2cnccc12`, in experiment [1], the residual activity was 50%.

As for `O=C1NC(=O)C(c2cn(CCCO)c3ncccc23)=C1c1cnccn1`, the residual activity is 90% in experiment [1]; 82% in experiment [2]; 86% in [3]; 93% in experiment [4]; 92% in experiment [5].

In the case of `O=C(c1ccccc1)c1ccc(N2CCOCC2)cc1O`, the residual activity in experiment [1] is 113%; in [2] it was 82%; in [3], 70%; in experiment [9] it was 94%; in [5] it was 92%; in experiment [6], 98% (inactive). Also, the residual activity in [7] was 94%; in experiment [10] it was 115% (inactive).

Turning to `CSc1nc(-c2ccc(F)cc2)c(-c2ccnc(NC(C)c3ccccc3)c2)[nH]1` (stereo not drawn), the residual activity in [1] worked out at 1%; in [2], 86%; in [3], 86%; in [7], 93%.

For the molecule `O=c1cc(N2CCOCC2)oc2c(-c3ccccc3)cccc12`, in experiment [3], the residual activity came out at 69%.

Consider `N#Cc1c(NC(=O)c2cccc3ccccc23)sc2c1CCCC2`, for which the residual activity came to 90% in [2] and 80% in [3].

With `O=c1cc(N2CCNCC2)oc2c(-c3ccccc3)cccc12`, the residual activity is 98% in experiment [3]; 100% in [8]; 95% in experiment [9]; 101% in [4]; 92% in experiment [5]; 95% (inactive) in experiment [6]. In addition, in [7], the residual activity came to 90%.

`O=C1Cc2c([nH]c3ccc([N+](=O)[O-])cc23)-c2ccccc2N1`: the residual activity in [2] stood at 49%; in experiment [3], 39%; in experiment [8] it was 49%; in experiment [9], 45%; in experiment [4] it was 75%; in [5] it was 53%.

As for `NCCNc1ncc(C(N)=O)c(Nc2cccc(C(F)(F)F)c2)n1`, the residual activity in [1] was 29%; in [3], 61%; in [4], 82%; in [5], 24%; in [7], 43%; in [10], 111% (inactive).

With `O=C1NC(=O)C(c2c[nH]c3ccccc23)=C1c1c[nH]c2ccccc12`, the residual activity was determined as 24% in experiment [1] and 75% in experiment [7].

Turning to `O=C1Cc2c([nH]c3ccc(Br)cc23)-c2ccccc2N1`, the residual activity is 66% in experiment [1], 99% (inactive) in experiment [6], 90% in [7] and 93% (inactive) in [10].

On to `Cc1cc(C)c(/C=C2\C(=O)Nc3ccccc32)[nH]1`, for which the residual activity in experiment [1] was -7%; in experiment [2] it was 103%; in experiment [6], 98% (inactive); in experiment [7], 68%.

`CCN1/C(=C/C(C)=O)Sc2ccc(OC)cc21`: the residual activity was 81% in experiment [2], 77% in experiment [3] and 76% (inactive) in [10].

Turning to `Oc1cccc(-c2nc(N3CCOCC3)c3oc4ncccc4c3n2)c1`, the residual activity worked out at 93% in experiment [2]; 92% in experiment [3]; 81% in experiment [9]; 92% in [5]; 89% in experiment [7].

As to `Nc1ncnc2c1cnn2-c1ccccc1`, the residual activity in experiment [1] was 97%; in experiment [3], 78%; in experiment [8], 101%; in experiment [9], 98%; in experiment [5] it was 91%; in experiment [6] it was 102% (inactive). Also, in experiment [7], the residual activity was found to be 90%.

Turning to `CC(C)N(CCC(=O)c1ccc2ccccc2c1)Cc1ccccc1`, the residual activity was 42% in experiment [3], 86% in [5], 100% (inactive) in experiment [6] and 86% in experiment [7].

For the molecule `O=c1c(-c2ccc(F)cc2)c(-c2ccncc2)[nH]n1-c1ccc(Cl)cc1`, the residual activity in experiment [9] is 102%; in experiment [6], 100% (inactive); in experiment [7], 99%.

For the molecule `Cn1sc(=O)n(Cc2ccccc2)c1=O`, the residual activity in experiment [2] came out at 83%; in experiment [3], 88%; in experiment [8], 90%; in experiment [9] it was 93%; in experiment [4], 92%; in experiment [5], 92%. Moreover, the residual activity in [6] was 98% (inactive); in experiment [7] it was 90%; in [10] it was 96% (inactive).

For `N#C/C(=C1/Nc2ccccc2S1)c1ccnc(NCCc2cccnc2)n1`, the residual activity is 44% in experiment [1] and 63% (inactive) in [10].

As for `CC(C)[C@H](CO)Nc1nc(Nc2cc(N)cc(Cl)c2)c2ncn(C(C)C)c2n1`, the residual activity in [2] was 63%; in experiment [3], 17%; in experiment [4] it was 41%; in experiment [5], 8%; in experiment [10] it was 87% (inactive).

Consider `Nc1ncnc2[nH]nc(Nc3ccc(F)cc3)c12`, for which the residual activity stood at 66% in experiment [2]; 18% in experiment [3]; 120% in experiment [8]; 95% in experiment [9]; 97% in [4]; 74% in [5]. The residual activity was 97% (inactive) in experiment [6], 81% in experiment [7] and 101% (inactive) in experiment [10].

In the case of `c1ccc(-c2cnc(Nc3ccc(OCCN4CCCC4)cc3)s2)cc1`, the residual activity is 3% in experiment [1]; 60% in experiment [3]; 59% in [8]; 16% in experiment [9]; 123% (inactive) in experiment [10].

For `COc1ccc(Cl)cc1NC(=O)Nc1cc(C)nc2ccccc12`, the residual activity in experiment [3] is 60%; in [9], 85%; in experiment [5], 96%; in [6] it was 98% (inactive); in [7], 94%.

One may read the residual activity as the signal under treatment as a percentage of the control signal.
